From PubChem BioAssay
Only some compounds are listed: those with a hit (about 4.1% of all), similar ones and a draw of the others.
CHT allo act – allosteric activators of human choline transporter CHT | B-score at 10 µM | actives 0.49% (n = 310,000) | CHT-expressing cells, membrane potential dye, choline EC20; hits give high values; LV-AA mutant CHT in HEK293 cells;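 active means initial fluorescence not abnormally high and integrated response B-score, plate-corrected, over 3 SD above library mean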
MEKK2 WT-MEK5 – raises or lowers MEK5 binding to wildtype human MEKK2 PB1 domain; Q9Y2U5; bead flow cytometry, Alexa488-MEK5 binding to MEKK2 WT; actives lie on both sides; binding response (% of control), % at 10 µM; actives 1.1% (n = 290,000); AID 1531; in the data active means binding response below about 67% or above about 130%
MEKK2 mut-MEK5 – signal of MEK5 binding to mutant human MEKK2 PB1 domain. AID 1530. bead flow cytometry, Alexa488-MEK5 binding to MEKK2 mutant. actives 0.35% (n = 290,000). percent response, % at 10 µM; in the data active means percent response above about 24%, passing the limit was not always enough
CHT inh – inhibits the human high affinity choline transporter; Q9GZV3; CHT-expressing cells, membrane potential dye, choline response; hits give low values; B-score at 10 µM; actives 0.86% (n = 310,000); AID 488975;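 active means B-score over 3 SD under the library average, and starting fluorescence ratio not unusually high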;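 further: choline stimulus applied at its EC90 after an EC20 pre-addition; B-score computed on integrated fluorescence ratio after choline addition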
SUMO Mot1 rescue – blocks SUMOylation pathway, rescuing yeast Mot1-301 growth; S. cerevisiae Mot1-301 growth rescue, ATP luminescence, 38.5C; percent above DMSO median, 100 means doubled; growth rescue, % at 18.8 µM; actives 1% (n = 320,000); AID 2716;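 active means every valid replicate shows activation above 250% relative to neutral control wells; inactive means the rest, any valid replicate at or below 250%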;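 further: OY570 slx delta 5 strain wells were the positive control but not used for scaling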
MEKK3 PB1 HTS – raises or lowers MEK5 binding to the human MEKK3 PB1 domain; Q99759; bead-based flow cytometry, Alexa488-MEK5 binding to MEKK3; actives lie on both sides; 0 = blocked by unlabeled MEK5, 100 = vehicle; binding response (% of control), % at 10 µM; actives 1.4% (n = 290,000); AID 1529;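 active means binding response more than 3 SD above or below the average of its plate-row segment, actives on both sides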;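 further: Alexa488 bead fluorescence after subtracting the streptavidin-only scavenger bead signal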
Target sequence (Q99759 whole entry, looked up, the tested form may be a part): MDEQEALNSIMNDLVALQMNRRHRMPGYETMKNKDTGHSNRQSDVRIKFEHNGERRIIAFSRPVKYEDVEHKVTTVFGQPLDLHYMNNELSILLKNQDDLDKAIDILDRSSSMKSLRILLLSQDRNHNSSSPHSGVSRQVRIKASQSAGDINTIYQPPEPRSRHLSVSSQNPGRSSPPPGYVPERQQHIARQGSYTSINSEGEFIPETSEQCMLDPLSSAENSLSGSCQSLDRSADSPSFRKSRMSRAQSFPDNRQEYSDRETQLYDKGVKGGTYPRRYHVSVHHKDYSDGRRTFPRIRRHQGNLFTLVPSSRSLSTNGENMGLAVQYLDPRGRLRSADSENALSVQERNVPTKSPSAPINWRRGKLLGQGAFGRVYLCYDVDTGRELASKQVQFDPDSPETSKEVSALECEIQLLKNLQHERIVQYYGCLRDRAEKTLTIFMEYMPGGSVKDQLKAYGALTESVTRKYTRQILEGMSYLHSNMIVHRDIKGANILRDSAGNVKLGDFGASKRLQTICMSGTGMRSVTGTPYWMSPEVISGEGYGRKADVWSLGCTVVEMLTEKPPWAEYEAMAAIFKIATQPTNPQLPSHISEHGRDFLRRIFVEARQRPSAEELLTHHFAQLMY
Yeast Mot1 SUMO – yeast SUMO pathway inhibition in dose response. shares compounds with SUMO Mot1 rescue. S. cerevisiae Mot1-301 galactose growth, ATP luminescence, 24 h; -100 = growth of slx-deleted rescue strain. growth activity, percent, % at 42 µM. 2,300 tested, under 10 active. AID 493004;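 active means Signal drops as the depositor expects, and the fitted half-maximal dose is no more than ten times the top valid tested dose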;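 further: more negative values mean stronger growth rescue toward the control strain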
An asterisk follows results filed as active; i = inactive; / = not tested or not shown; + = active, no number; [ ] = dose if it differs, or a comment.

SMILES	CHT allo act	MEKK2 WT-MEK5	MEKK2 mut-MEK5	CHT inh	SUMO Mot1 rescue	MEKK3 PB1 HTS	Yeast Mot1 SUMO
CC(C)CNC(=O)c1cccc(NC(=O)c2ccc(Cl)c([N+](=O)[O-])c2)c1	i	96	-2	i	-30	95	/
CCn1c(SCc2nc3ccccc3[nH]2)nnc1-c1cccnc1	i	89	-6	i	635*	77	0
CC1CCCC(NC(=O)CCn2c(=O)oc3ccccc32)C1C (stereo not drawn)	i	103	1	i	3	99	/
COc1ccc(Cl)cc1NC(=O)CN1C(=O)NC(Cc2c[nH]c3ccccc23)C1=O (stereo not drawn)	/	/	/	/	-5	/	/
Cc1ccccc1OCc1nc(-c2ccccc2)no1	i	106	0	i	390*	99	-1
COc1ccc(NC(=O)C2CC(=O)N/C(=N/NC(=O)c3ccc(Cl)cc3)S2)cc1 (stereo not drawn)	i	110	5	i	-2	107	/
CC1CCN(S(=O)(=O)c2ccc(NC(=O)c3cccs3)cc2)CC1	i	99	4	i	415*	102	1
CCOc1ccc(-c2nc(C#N)c(N3CCOCC3)o2)cc1	i	105	7	i	417*	104	-1
COc1cc2c(cc1OC)C(c1ccccc1[N+](=O)[O-])N(C(C)=O)CC2 (stereo not drawn)	i	101	3	i	384*	100	0
Cc1ccc(N=C2NC(=O)C(CO)(CO)S2)cc1	i	105	15	i	22	103	/
COc1ccc(N(CC(=O)NCCC2=CCCCC2)S(=O)(=O)c2c(C)[nH]c(=O)[nH]c2=O)cc1	i	106	7	i	72	106	/
Cc1cc(C)c(S(=O)(=O)c2cccc(C)c2C)c(=O)[nH]1	i	105	1	i	415*	104	0
COc1ccc(C(=O)Nc2ccc(S(=O)(=O)N3CCCC3)cc2)cc1[N+](=O)[O-]	i	102	1	i	-12	99	/
COc1ccc(CCNC(=O)CCn2c(SCC(=O)N3CCCC3)nc3ccccc3c2=O)cc1OC	i	97	-6	i	3	86	/
Cc1cc(=O)oc2cc(NC(=O)CCOc3ccccc3)ccc12	i	92	-2	i	10	99	/
CCN1CSC(=S)N(Cc2ccc(OC)cc2)C1	i	104	0	i	+	109	0
Cc1ccc(NC(=O)CC2CS(=O)(=O)CC2CC(=O)Nc2ccc(C)c(C)c2)cc1C (stereo not drawn)	i	107	2	i	440*	106	0
CCOc1ccc2[nH]c(=O)c(CN(Cc3ccco3)C(CC)c3nnnn3Cc3ccccc3)cc2c1 (stereo not drawn)	i	94	0	i	+	101	0
O=C(Nc1nc(-c2cccs2)cs1)c1ccc([N+](=O)[O-])o1	/	/	/	/	146	/	/
Cc1[nH]c(C)c(S(=O)(=O)NCC(C)c2ccccc2)c1C(=O)N1CCCCC1 (stereo not drawn)	i	98	-1	i	497*	99	0
Cc1nc2ccccc2n1S(=O)(=O)c1ccc(F)cc1	i	98	3	i	-3	96	/
CC(C)(C)C(=O)C(Cl)C(=O)Nc1ccccc1 (stereo not drawn)	i	106	11	i	604*	100	-4
Cc1ccc(S(=O)(=O)NC2CCCCCCC2)cc1	i	112	5	i	454*	105	1
CCOC(=O)C1CCN(C(=O)c2ccc3c(c2)NC(=O)/C(=C/c2ccccc2)S3)CC1	i	98	-8	i	405*	98	-1
Cc1ccc(NC(=O)CN2C(=O)N/C(=C/c3ccc4c(c3)OCCO4)C2=O)cc1	i	95	-6	i	2	101	/
SMILES	CHT allo act	MEKK2 WT-MEK5	MEKK2 mut-MEK5	CHT inh	SUMO Mot1 rescue	MEKK3 PB1 HTS	Yeast Mot1 SUMO
O=C(Cc1ccc(F)cc1)Oc1ccc(C(=S)N2CCCC2)cc1	i	97	-1	i	-24	111	/
Cc1ccc(OCC(=O)NCCCNC(=O)c2ccncc2)cc1C	i	96	-4	i	57	101	/
CC(=O)N(C(C)=O)c1c(C#N)c(C)n(-c2ccccc2)c1C(=O)c1ccccc1	i	100	5	i	+	102	-1
O=C(c1ccco1)N1CCN(CC(=O)N2c3ccccc3CCc3ccccc32)CC1	i	100	1	i	368*	102	0
CCN(CC)S(=O)(=O)c1ccc(Cl)c(NC(=O)COC(=O)c2nc3nc(C)cc(C)n3n2)c1	/	/	/	/	-18	/	/
CCNC(=O)COc1ccc(S(=O)(=O)Nc2ccccc2)cc1	i	106	14	i	798*	108	0[21 µM]
COc1ccc(N(C(=O)c2ccco2)C(C(=O)NC2CCCCC2)c2ccccc2)cc1 (stereo not drawn)	i	102	4	i	694*	109	1
COc1ccc(OCC(=O)Nc2ccc(C)cc2)cc1	i	94	-2	i	859*	96	0
COc1ccc(S(=O)(=O)N2CC(C)N(C(=O)N(C)C)C2C(C)C)cc1 (stereo not drawn)	i	98	2	i	1	103	/
O=C(Cn1nc(-c2nn(CC(=O)c3ccccc3)c3[n+]2CCCCC3)[n+]2c1CCCCC2)c1ccccc1	i	110	6	i	-3	99	/
CCOc1ccc(CCNC(=O)COC(=O)C2=NNC(=O)CC2)cc1OCC	i	/	/	i	7	/	/
Cc1ccc(C)c(N2CCN(C(=O)Cc3c(C(=O)O)[nH]c4ccc(Cl)cc34)CC2)c1	i	89	-8	i	-25	93	/
Cc1cc(/C=N/NC(=O)c2ccsc2)c(C)n1-c1cnccn1	i	104	0	i	555*	102	0
Cc1ccc(CNC(=O)C(=O)NCC2OCCN2C(=O)c2ccc(Cl)cc2)cc1 (stereo not drawn)	i	99	2	i	-18	104	/
O=C(c1cc(-c2ccc(Br)cc2)on1)N1CCc2ccccc2C1	i	103	-3	i	-12	99	/
O=C(CSCC(=O)NC1CC1)Nc1ccc2ccccc2c1	/	111	5	/	/	100	/
O=c1[nH]c(-c2ccccc2)c(-c2ccccc2)o1	i	104	5	i	40	103	/
O=C(CN1C(=O)NC2(CCCC2)C1=O)Nc1nc2ccccc2[nH]1	i	/	/	i	553*	/	0
